Results from the supplement of paper PMC10127200.
Where a name gives a salt, the structure may show the parent alone.

system: 786-O; assay: Euclidean distance of Cell Painting phenotypic profile (signed KS, 77 features) to DMSO centroid (dimensionless distance); higher = stronger phenotypic change vs DMSO (phenoactivity); conditions: 48 h; 5 or 10 uM (library dependent)
Summary of the method: (§1)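 Phenoactivity is defined as the Euclidean distance from a compound profile to the median vehicle profile. Each profile comprised 77 Harmony features, scored as signed Kolmogorov-Smirnov statistics versus same-plate vehicle wells, then plate-position corrected, correlation-weighted and replicate-averaged at the top dose. Five cancer lines and one healthy fibroblast line were exposed to library compounds for 48 h at 10 or 5 uM (0.1% DMSO final).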

SMILES	Euclidean distance
CCNC1(c2cccs2)CCCCC1=O (centres undefined) [Tiletamine Hydrochloride]	1.22
COc1cc(OC)c(OC)cc1C=O [Asaraldehyde]	1.25
OC(c1ccccc1)(c1ccccc1)C1CCNCC1 [Azacyclonol]	2.95
O=C1CCC[C@@H]2[C@H]3CCCN4CCC[C@@H](CN12)[C@@H]34 [(+)-Matrine]	1
COc1ccc(CN2CCNCC2)c(OC)c1OC [Trimetazidine dihydrochloride]	0.784
CC[C@H](C)[C@H]1O[C@]2(C=C[C@@H]1C)C[C@@H]1C[C@@H](C/C=C(\C)[C@@H](O[C@H]3C[C@H](OC)[C@@H](O[C@H]4C[C@H](OC)[C@@H](O)[C@H](C)O4)[C@H](C)O3)[C@@H](C)/C=C/C=C3\CO[C@@H]4[C@H](O)C(C)=C[C@@H](C(=O)O1)[C@]34O)O2.CO[C@H]1C[C@H](O[C@H]2[C@H](C)O[C@@H](O[C@@H]3/C(C)=C/C[C@@H]4C[C@@H](C[C@]5(C=C[C@H](C)[C@@H](C(C)C)O5)O4)OC(=O)[C@@H]4C=C(C)[C@@H](O)[C@H]5OC/C(=C\C=C\[C@@H]3C)[C@]54O)C[C@@H]2OC)O[C@@H](C)[C@@H]1O [Avermectin B1]	1.43
C[C@]12N[C@H](Cc3ccccc31)c1ccccc12 [MK-801 (Dizocilpine)]	0.525
CC(C)(C)c1cc(C=C(C#N)C#N)cc(C(C)(C)C)c1O [Tyrphostin 9]	3
CCCN1C[C@H](CSC)C[C@@H]2c3cccc4[nH]cc(c34)C[C@H]21 [Pergolide mesylate]	0.662
CN1[C@@H]2C[C@@H](OC(=O)[C@H](CO)c3ccccc3)C[C@H]1[C@@H]1O[C@@H]12 [Scopolamine HBr]	1.07
C=CCN1CC[C@]23c4c5ccc(O)c4O[C@H]2C(=O)CC[C@@]3(O)[C@H]1C5 [Naloxone HCl]	1.04
CCN(C)C(=O)Oc1cccc([C@H](C)N(C)C)c1 [Rivastigmine Tartrate]	0.824
N#Cc1nn(-c2c(Cl)cc(C(F)(F)F)cc2Cl)c(N)c1[S+]([O-])C(F)(F)F (centres undefined) [Fipronil]	0.855
COC(=O)C1=CCCN(C)C1 [Arecoline HBr]	0.921
N[C@@H](Cc1ccc(N(CCCl)CCCl)cc1)C(=O)O [Melphalan]	2.91
C[S+]([O-])CCCCN=C=S (centres undefined) [sulforaphane]	1.73
Cc1ccc(-n2nccn2)c(C(=O)N2CCN(c3nc4cc(Cl)ccc4o3)CC[C@H]2C)c1 [Suvorexant (MK-4305)]	0.574
COC(=O)C1=CCCN(C)C1 [Arecoline]	0.942
CCN1CCN(C(=O)Cc2ccc(Nc3ncc(F)c(Nc4ccc(C(=O)Nc5ccccc5Cl)cc4)n3)cc2)CC1 [Aurora A Inhibitor I]	5.7
CC(C)[C@]12O[C@H]1[C@@H]1O[C@]13[C@]1(O[C@H]1C[C@H]1C4=C(CC[C@@]13C)C(=O)OC4)[C@@H]2O [Triptolide (PG490)]	3.96

system: A549; assay: as above; conditions: 48 h; 5 or 10 uM (library dependent)
Summary of the method: as §1

SMILES	Euclidean distance
CN1[C@@H]2CC[C@H]1C[C@@H](OC(=O)C(CO)c1ccccc1)C2 (some centres undefined) [Atropine sulfate monohydrate]	0.691
CN1CCN(c2nc3ccccc3nc2Cl)CC1	1.25
O=C([O-])C(Cl)Cl.[Na+] [Sodium dichloroacetate (DCA)]	0.753
CC(Cc1ccc(O)cc1)NCC(O)c1cc(O)cc(O)c1 (centres undefined) [Fenoterol hydrobromide]	0.319
CCC(COC(=O)c1cc(OC)c(OC)c(OC)c1)(c1ccccc1)N(C)C (centres undefined) [Trimebutine]	0.4
O=C/C=C/c1ccccc1 [Cinnamaldehyde]	0.658
COc1ccc2c(c1)[nH]c1c(C)nccc12 [Harmine hydrochloride]	1.17
CC(=O)OCC1=C(C(=O)O)N2C(=O)[C@@H](N)[C@H]2SC1 [7-Aminocephalosporanic acid]	0.819
CN1c2ccccc2C(NCCCCCCC(=O)O)c2ccc(Cl)cc2S1(=O)=O (centres undefined) [Tianeptine sodium]	0.593
CCCN1C[C@H](CSC)C[C@@H]2c3cccc4[nH]cc(c34)C[C@H]21 [Pergolide Mesylate]	1.03
CC[C@H]1[C@@H]2C[C@H]3[C@@H]4N(C)c5ccccc5[C@]45C[C@@H]([C@@H]2[C@H]5O)N3[C@@H]1O [Ajmaline]	0.849
Cc1cccc(C)c1NC1=NCCCS1 [Xylazine]	0.386
Cn1c(CCCC(=O)O)nc2cc(N(CCCl)CCCl)ccc21 [Bendamustine]	0.793
C[C@@H]1CC[C@@]2(OC1)O[C@H]1C[C@H]3[C@@H]4CC=C5C[C@@H](O[C@@H]6O[C@H](CO)[C@@H](O[C@@H]7O[C@@H](C)[C@H](O)[C@@H](O)[C@H]7O)[C@H](O)[C@H]6O[C@@H]6O[C@@H](C)[C@H](O)[C@@H](O)[C@H]6O)CC[C@]5(C)[C@H]4CC[C@]3(C)[C@H]1[C@@H]2C [Dioscin]	2.54
CCNC1(c2cccs2)CCCCC1=O (centres undefined) [Tiletamine Hydrochloride]	1.39
COc1cc(OC)c(OC)cc1C=O [Asaraldehyde]	0.833
OC(c1ccccc1)(c1ccccc1)C1CCNCC1 [Azacyclonol]	2.91

SMILES	Euclidean distance
O=C1CCC[C@@H]2[C@H]3CCCN4CCC[C@@H](CN12)[C@@H]34 [(+)-Matrine]	0.876
COc1ccc(CN2CCNCC2)c(OC)c1OC [Trimetazidine dihydrochloride]	0.96
CC[C@H](C)[C@H]1O[C@]2(C=C[C@@H]1C)C[C@@H]1C[C@@H](C/C=C(\C)[C@@H](O[C@H]3C[C@H](OC)[C@@H](O[C@H]4C[C@H](OC)[C@@H](O)[C@H](C)O4)[C@H](C)O3)[C@@H](C)/C=C/C=C3\CO[C@@H]4[C@H](O)C(C)=C[C@@H](C(=O)O1)[C@]34O)O2.CO[C@H]1C[C@H](O[C@H]2[C@H](C)O[C@@H](O[C@@H]3/C(C)=C/C[C@@H]4C[C@@H](C[C@]5(C=C[C@H](C)[C@@H](C(C)C)O5)O4)OC(=O)[C@@H]4C=C(C)[C@@H](O)[C@H]5OC/C(=C\C=C\[C@@H]3C)[C@]54O)C[C@@H]2OC)O[C@@H](C)[C@@H]1O [Avermectin B1]	2.77
C[C@]12N[C@H](Cc3ccccc31)c1ccccc12 [MK-801 (Dizocilpine)]	0.829
CC(C)(C)c1cc(C=C(C#N)C#N)cc(C(C)(C)C)c1O [Tyrphostin 9]	2.48
CCCN1C[C@H](CSC)C[C@@H]2c3cccc4[nH]cc(c34)C[C@H]21 [Pergolide mesylate]	0.713
CN1[C@@H]2C[C@@H](OC(=O)[C@H](CO)c3ccccc3)C[C@H]1[C@@H]1O[C@@H]12 [Scopolamine HBr]	0.645
C=CCN1CC[C@]23c4c5ccc(O)c4O[C@H]2C(=O)CC[C@@]3(O)[C@H]1C5 [Naloxone HCl]	0.456
CCN(C)C(=O)Oc1cccc([C@H](C)N(C)C)c1 [Rivastigmine Tartrate]	0.471
N#Cc1nn(-c2c(Cl)cc(C(F)(F)F)cc2Cl)c(N)c1[S+]([O-])C(F)(F)F (centres undefined) [Fipronil]	1.11
COC(=O)C1=CCCN(C)C1 [Arecoline HBr]	0.978
N[C@@H](Cc1ccc(N(CCCl)CCCl)cc1)C(=O)O [Melphalan]	2.76
C[S+]([O-])CCCCN=C=S (centres undefined) [sulforaphane]	1.68
Cc1ccc(-n2nccn2)c(C(=O)N2CCN(c3nc4cc(Cl)ccc4o3)CC[C@H]2C)c1 [Suvorexant (MK-4305)]	1.02
COC(=O)C1=CCCN(C)C1 [Arecoline]	1.44
CCN1CCN(C(=O)Cc2ccc(Nc3ncc(F)c(Nc4ccc(C(=O)Nc5ccccc5Cl)cc4)n3)cc2)CC1 [Aurora A Inhibitor I]	4.77
CC(C)[C@]12O[C@H]1[C@@H]1O[C@]13[C@]1(O[C@H]1C[C@H]1C4=C(CC[C@@]13C)C(=O)OC4)[C@@H]2O [Triptolide (PG490)]	3.27
